Bioassay records from PubChem.
SMN2 splice up: SMN2 splice variant enhancement | HEK293 SMN2-luciferase splicing reporter, luminescence, 30-36 h | Potency, µM (series often up to 46.1 µM), for the others: top-dose activity change, positive = activation, most hits filed as activators | 210,000 tested, 2.8% active; further: % of control where 0% means no effect; nearly all actives have a fitted effect of over 55% in size
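HEK293 cells carry an SMN2 […]–luciferase reporter in which exon 7 inclusion puts luciferase in frame. Cells were plated 10-12 h before compound addition, then incubated 30-36 h at 37C. ONE-Glo luminescence was read; sodium butyrate at 4.5 mM final served as control.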
Rab9 promoter act: activates the Rab9 promoter. 320,000 tested, 2.8% active. Potency, µM (series often up to 9.22 µM), without a hit: top-dose activation, negative = inhibition, most hits filed as activators. Huh7 Rab9 promoter-luciferase reporter, luminescence, 24 h. AID 485297; further: % of control where 0% means no effect; nearly all actives have a fitted effect of over 60% in size
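Huh7 reporter line, Rab9 promoter upstream of luciferase. Compound exposure 24 h at 37 °C in reduced-serum medium with 10% FBS. Read-out: luminescence.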
KinaseGlo FLuc: Kinase-Glo luciferase inhibition (counter-screen) | Potency, µM (top dose mostly 38.3 µM), for inactives: at the highest dose activity change, negative = inhibition, most hits filed as inhibitors | 200,000 tested, 0.28% active | AID 1379 | Kinase-Glo luciferase, ATP luminescence, 8 min; further: on the % scale 0 is the no-effect control and ±100 the full control effect; nearly all actives have a fitted effect of over 60% in size
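Inhibition of Kinase-Glo luciferase light generation was assessed at 10 uM ATP in pH 7.2 imidazole buffer, with luminescence measured after eight minutes at ambient temperature.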
FLuc modulator: firefly luciferase modulation, counter-screen for miR-21 project. P08659. purified FLuc, Km substrates, luminescence inhibition. Potency, µM (highest dose often 57.5 µM), without a hit: at the highest dose activity change, negative = inhibition, actives largely listed as inhibitors. 360,000 tested, 6.9% active. AID 588342;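 further: plate controls were vehicle for no effect and reference inhibitor for full effect; nearly all actives have a fitted effect of over 55% in size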
Target sequence (P08659 whole entry, looked up): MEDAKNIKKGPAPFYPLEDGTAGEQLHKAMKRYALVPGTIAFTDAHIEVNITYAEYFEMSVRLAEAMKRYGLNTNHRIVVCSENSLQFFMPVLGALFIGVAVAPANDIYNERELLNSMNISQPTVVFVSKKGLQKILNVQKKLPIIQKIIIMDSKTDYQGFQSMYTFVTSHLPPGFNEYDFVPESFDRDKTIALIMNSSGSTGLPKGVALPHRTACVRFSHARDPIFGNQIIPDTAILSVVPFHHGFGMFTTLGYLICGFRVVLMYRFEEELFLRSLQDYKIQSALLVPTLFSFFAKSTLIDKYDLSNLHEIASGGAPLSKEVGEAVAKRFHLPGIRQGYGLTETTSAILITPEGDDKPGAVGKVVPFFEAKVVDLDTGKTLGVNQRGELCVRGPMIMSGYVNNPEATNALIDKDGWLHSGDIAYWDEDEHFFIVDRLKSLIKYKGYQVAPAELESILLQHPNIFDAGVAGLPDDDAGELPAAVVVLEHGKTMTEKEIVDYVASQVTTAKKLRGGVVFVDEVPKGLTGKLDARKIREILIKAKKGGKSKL
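Purified P. pyralis luciferase, 10 nM final, with Km-level 10 uM D-luciferin and 10 uM ATP in 50 mM Tris acetate pH 7.5, 10 mM Mg acetate, 0.01% Tween-20, 0.05% BSA; 6-point qHTS titration about 60 µM downward; luminescence read.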
ELG1 genotox: genotoxicity induction in ELG1-luciferase HEK293T cells | Potency, µM (titrated, usually from 46 µM), for inactives: top-dose activity change, positive = activation, hits mostly activators | AID 504466 | HEK293T ELG1-luciferase reporter, luminescence, 16 h | 330,000 tested, 1.3% active; further: % of control where 0% means no effect; nearly all actives have a fitted effect of over 60% in size
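Reporter readout depends on ELG1 protein level, which increases with genetic stress. After 16 hr compound exposure at 37 °C, luciferase activity was quantified using ONE-Glo.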
NPC1 prom act: activates the NPC1 promoter. Potency, µM (top dose mostly 9.22 µM), for inactives: at the top dose activation, usual class: activators. Huh7 NPC1 promoter luciferase reporter, 24 h. 320,000 tested, 2.4% active; further: % of control where 0% means no effect; nearly all actives have a fitted effect of over 60% in size
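Compounds in DMSO were transferred onto Huh7 NPC1-luciferase reporter cells pre-incubated 2 h; after 24 h at 37 °C, Amplite reagent was dispensed and luminescence recorded 10 min later.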
Starred values were filed as active, the others as inactive. Compounds with a hit are over-represented: about 7.5% of the library has one in this group of screens. The call rests on the fitted dose curve; in most records, active means well fitted curve in the direction sought with a large enough effect; inconclusive means small, poorly fitted or top-dose-only effect, or another doubt; inactive means no such curve, though single readings can be large; an effect the other way counts as inactive or inconclusive. Potency means the concentration at half of the fitted maximal effect.

Screening COc1ccccc1NC(=O)c1ccc(NC(=O)CSc2nncn2C)cc1 returned SMN2 splice up 4%, Rab9 promoter act -2%, KinaseGlo FLuc 1%, FLuc modulator -1%, ELG1 genotox 0% and NPC1 prom act -3%.
Screening COc1ccc(NC(=O)C2=Cc3cccc(OC)c3OC2)cc1 returned SMN2 splice up 13µM*, Rab9 promoter act 2.5µM*, KinaseGlo FLuc 0%, FLuc modulator 5.4µM*, ELG1 genotox inconclusive and NPC1 prom act 2.8µM*.
`Cc1cccc(NC(=S)NC(=O)/C=C/c2ccco2)c1` gave SMN2 splice up 7%, Rab9 promoter act -10%, KinaseGlo FLuc 0%, FLuc modulator inconclusive, ELG1 genotox inconclusive and NPC1 prom act -29%.
Cc1ccc(CONC(=O)c2cccc(C)c2)cc1 was read as Rab9 promoter act inconclusive, FLuc modulator inconclusive, ELG1 genotox -1% and NPC1 prom act 16%.
For CC1=Nc2ccc(C)cc2/C1=C/c1c(N)n2oc(C)cc2nc1=O the results were SMN2 splice up -8%, Rab9 promoter act -1%, KinaseGlo FLuc -1%, FLuc modulator -2%, ELG1 genotox 5% and NPC1 prom act 3%.
O=C(Oc1ccc2c(c1)OCO2)c1cccs1 was read as SMN2 splice up inconclusive, Rab9 promoter act -5%, KinaseGlo FLuc -7%, FLuc modulator 11µM*, ELG1 genotox 5% and NPC1 prom act 2%.
Clc1ccc(SCc2cc(-c3ccccc3)on2)cc1 was read as SMN2 splice up 6%, Rab9 promoter act 4%, KinaseGlo FLuc 3%, FLuc modulator -4%, ELG1 genotox inconclusive and NPC1 prom act 2%.
Nc1c(C(=O)Nc2ccccc2)nnn1Cc1ccc(F)cc1Cl was read as SMN2 splice up 8% and FLuc modulator -1%.
For CCS(=O)(=O)c1ccc2oc(Nc3cccc(OC)c3)nc2c1 the results were SMN2 splice up 17%, Rab9 promoter act inconclusive, KinaseGlo FLuc -8%, FLuc modulator 17µM*, ELG1 genotox 7% and NPC1 prom act 10%.
Screening Cc1[nH]c2ccccc2c1C(=O)COC(=O)C1CCC(=O)N1 (centres undefined) returned SMN2 splice up 8%, Rab9 promoter act 1%, KinaseGlo FLuc -3%, FLuc modulator 4%, ELG1 genotox 0% and NPC1 prom act 2%.
CCN(CCn1cccn1)C(=O)c1cc(COc2ccccc2SC)on1 was read as Rab9 promoter act 3.5µM*, FLuc modulator 8.5µM*, ELG1 genotox inconclusive and NPC1 prom act 2µM*.
Nc1ccc(C(=O)OCc2nc3ccccc3s2)cc1 was read as SMN2 splice up 2%, Rab9 promoter act 27%, KinaseGlo FLuc -3%, FLuc modulator 17µM*, ELG1 genotox inconclusive and NPC1 prom act 17%.
For O=C(CCn1c2c(c3ccccc31)CCCC2)NNC(=O)c1ccccc1[N+](=O)[O-] the results were SMN2 splice up 1%, Rab9 promoter act 0%, KinaseGlo FLuc -2%, FLuc modulator inconclusive, ELG1 genotox 1% and NPC1 prom act -2%.
Screening O=C(O)CCCN1C(=O)/C(=C/C=C/c2ccco2)SC1=S returned Rab9 promoter act -1%, FLuc modulator 27µM*, ELG1 genotox 4% and NPC1 prom act -2%.
`CCOC(=O)CSc1nnc(-c2ccc(OC)cc2OC)o1` gave SMN2 splice up 7%, Rab9 promoter act 2%, KinaseGlo FLuc -3%, FLuc modulator 9.5µM*, ELG1 genotox 3% and NPC1 prom act 0%.
For FC(F)(F)c1cccc(-c2ccc(-c3csnn3)o2)c1 the results were SMN2 splice up -15%, Rab9 promoter act inconclusive, KinaseGlo FLuc 11%, FLuc modulator 17µM*, ELG1 genotox 14% and NPC1 prom act 10%.
`COc1ccc(-c2nc(-c3ccncc3)no2)cc1` gave Rab9 promoter act 0.56µM*, FLuc modulator 2.1µM*, ELG1 genotox inconclusive and NPC1 prom act 0.5µM*.
COc1ccc(C2=NOC(CNC(N)=S)C2)cc1 (centres undefined) was read as SMN2 splice up 13µM*, Rab9 promoter act 0.71µM*, KinaseGlo FLuc -10%, FLuc modulator 11µM*, ELG1 genotox 12% and NPC1 prom act 1µM*.
COc1ccc(C(C)(C)NC(=O)C2CCC(=O)N(C3CCCC3)C2)cc1OC (centres undefined) was read as Rab9 promoter act 14%, FLuc modulator 0%, ELG1 genotox 6% and NPC1 prom act 6%.
`COc1ccc(-c2cc(C(=O)Nc3cc(C)ccc3O)no2)cc1` gave Rab9 promoter act 20%, FLuc modulator -8%, ELG1 genotox 21µM* and NPC1 prom act inconclusive.
O=C(Nc1cccc(/C=C/c2nc3ccccc3c(=O)[nH]2)c1)c1ccccc1Cl was read as Rab9 promoter act inconclusive, FLuc modulator -12%, ELG1 genotox 0% and NPC1 prom act inconclusive.
Screening COc1cc(/C=N/NC(=O)c2ccncc2)ccc1O returned Rab9 promoter act 2%, FLuc modulator -7%, ELG1 genotox 2% and NPC1 prom act 2%.
For COc1cc(OC)cc(C(=O)NCC(=O)OCC(=O)c2cc(C)n(Cc3ccco3)c2C)c1 the results were SMN2 splice up -6%, Rab9 promoter act -2%, KinaseGlo FLuc -4%, FLuc modulator 27µM*, ELG1 genotox 0% and NPC1 prom act -3%.
`Cc1cc(OCC(=O)NCc2ccccn2)c2c(C)cc(=O)oc2c1` gave Rab9 promoter act -5%, FLuc modulator -1%, ELG1 genotox -1% and NPC1 prom act 1%.
`CCCC(=O)N1CCc2cc(-c3nc(N)sc3C)ccc21` gave Rab9 promoter act 3.2µM*, FLuc modulator 12µM*, ELG1 genotox inconclusive and NPC1 prom act inconclusive.
Screening CCc1ccc(NC(=O)C2C3C=CC(C4CC34)C2C(=O)O)cc1 (centres undefined) returned SMN2 splice up inconclusive, Rab9 promoter act 24%, KinaseGlo FLuc 0%, FLuc modulator 2.1µM*, ELG1 genotox 8% and NPC1 prom act 21%.
For COc1ccc(-n2nc(C(=O)NCC(=O)N3CCN(c4ccc(F)cc4)CC3)c3ccccc3c2=O)c(OC)c1 the results were Rab9 promoter act 22%, FLuc modulator 1.7µM*, ELG1 genotox 13% and NPC1 prom act 17%.
Screening CCc1ccc(N=C2N=C(N)c3ccccc32)cc1 returned SMN2 splice up inconclusive, Rab9 promoter act 29%, KinaseGlo FLuc 11%, FLuc modulator 2.7µM*, ELG1 genotox inconclusive and NPC1 prom act -3%.
